Data from publication PMC5540273 (PLoS ONE, 2017).

Columns and labels:
Details in all cases: concentration: 1 μM, replicates: in singlicate; n = 1
[1] = test system: T1, ASK2
T1 construct: gene MAP3K6

[2] = test system: AURKA
[3] = test system: AURKB
[4] = test system: AURKC
[5] = test system: AXL
[6] = test system: T2, BIKE
T2 construct: gene BMP2K

[7] = test system: BLK
[8] = test system: BMPR1A
[9] = test system: BMPR1B
[10] = test system: BMPR2
[11] = test system: BMX
[12] = test system: BRAF
[13] = test system: T3, BRK
T3 construct: gene PTK6

[14] = test system: BRSK1
[15] = test system: BRSK2
[16] = test system: BTK
[17] = test system: BUB1
[18] = test system: CAMK1B
[19] = test system: CAMK1D
[20] = test system: CAMK1G
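Also: KINOMEscan kinase panel screen.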

Row | Compound | %Inh [1] | %Inh [2] | %Inh [3] | %Inh [4] | %Inh [5] | %Inh [6] | %Inh [7] | %Inh [8] | %Inh [9] | %Inh [10] | %Inh [11] | %Inh [12] | %Inh [13] | %Inh [14] | %Inh [15] | %Inh [16] | %Inh [17] | %Inh [18] | %Inh [19] | %Inh [20]
1 | O=C(Nc1c(F)cccc1F)c1cc(C(=O)c2ccccc2F)c[nH]1 [GSK1326180] | 0% | 0% | 0% | 0% | 24% | 0% | 0% | 6% | 0% | 1% | 18% | 0% | 11% | 0% | 0% | 0% | 31% | 33% | 13% | 6%
2 | O=C(O)C(F)(F)F.O=c1[nH]ccc2nc(N[C@@H]3CCNC3)nc(Nc3ccc4c(c3)S(=O)(=O)CC4)c12 [GSK2181306] | 38% | 83% | 72% | 87% | 100% | 98.8% | 28% | 0% | 7% | 99.5% | 24% | 0% | 18% | 52% | 46% | 29% | 90.5% | 98.7% | 98.6% | 82%
3 | CN(C)CCOc1ccc(-c2cc(-c3ccc(Cl)c(O)c3)c(-c3ccncc3)[nH]2)cc1.Cl.Cl [SB-684387] | 0% | 21% | 0% | 0% | 0% | 0% | 64% | 90.6% | 29% | 10% | 27% | 96.6% | 75% | 0% | 0% | 0% | 83% | 40% | 23% | 0%
4 | CN1CCN(Cc2ccc(NC(=O)Nc3ccc(N(C)c4ccnc(Nc5ccc(CS(C)(=O)=O)cc5)n4)cc3)cc2)CC1.Cl [GW827654] | 4% | 99.9% | 99.7% | 98.5% | 99.3% | 93.2% | 94.1% | 44% | 96.2% | 87% | 69% | 0% | 8% | 19% | 10% | 60% | 51% | 42% | 27% | 23%
5 | COc1cccc(NC(=O)NCCNc2ccnc(Nc3ccc(F)cc3)n2)c1 [GSK1379879] | 0% | 19% | 40% | 45% | 3% | 14% | 18% | 0% | 0% | 5% | 4% | 0% | 30% | 0% | 0% | 0% | 58% | 0% | 8% | 0%
6 | COc1cc(Nc2ccnc3cc(-c4ccncc4)ccc23)cc(OC)c1OC.Cl [GW494610] | 0% | 0% | 82% | 27% | 31% | 0% | 94.9% | 62% | 99% | 10% | 37% | 60% | 19% | 0% | 9% | 90% | 42% | 2% | 0% | 9%
7 | c1ccc(Oc2ccc(Nc3ccnc4cc(-c5ccc(CN6CCCCC6)o5)ccc34)cc2)nc1 [GW567143] | 24% | 10% | 80% | 44% | 8% | 8% | 95.5% | 0% | 0% | 0% | 6% | 2% | 96.5% | 6% | 0% | 0% | 18% | 0% | 19% | 0%
8 | Cc1cccc(Nc2nc(NCCN)ncc2C(N)=O)c1 [GSK1292139] | 8% | 18% | 0% | 25% | 9% | 77% | 1% | 0% | 0% | 70% | 0% | 3% | 0% | 10% | 0% | 0% | 66% | 98.1% | 84% | 23%
9 | CC(C)c1nc(-c2cccc(NS(=O)(=O)c3c(F)cccc3F)c2)c(-c2ccnc(Nc3ccc(N4CCOCC4)nc3)n2)s1.Cl [GSK1723980] | 20% | 41% | 42% | 50% | 74% | 19% | 99.8% | 67% | 99.7% | 0% | 94% | 100% | 96.4% | 16% | 37% | 41% | 93.1% | 13% | 32% | 2%
10 | Cl.N#CCc1ccc(Nc2nccc(Nc3ccc(Oc4ccccc4)cc3)n2)cc1 [GW639905] | 7% | 6% | 31% | 34% | 22% | 26% | 94.1% | 0% | 0% | 0% | 34% | 0% | 60% | 0% | 0% | 0% | 0% | 31% | 0% | 0%
